PubChem BioAssay (NCATS)
“And” between values parts separate entries of the source, which are not always exact repeats. Identical values can stand only once. Values without a mark were called inactive. Inconclusive results are not listed. Some structures have more than one record in an assay (separate samples or runs), and their calls can disagree. The source made the active and inactive calls. Unless noted, the call rests on the fitted dose curve; in most records, active means well fitted curve in the direction sought with a large enough effect; inconclusive means small, poorly fitted or top-dose-only effect, or another doubt; inactive means no such curve, though single readings can be large; an effect the other way counts as inactive or inconclusive.

Assays:
[1] = target: Tumor necrosis factor (Homo sapiens) (UniProt P01375); test: qHTS assay to identify small molecules that stimulate Tumor Necrosis Factor-alpha (TNF-alpha) secretion (AID 651757; active means well fitted curve in the direction sought with a large enough effect in the signal ratio; the % refers to the signal ratio; further: 0% is about no effect); conditions: Human cells, HTRF 665/615 ratio; series mostly up to 92.2 µM
Sequence of Tumor necrosis factor (Homo sapiens) (P01375 whole entry, looked up): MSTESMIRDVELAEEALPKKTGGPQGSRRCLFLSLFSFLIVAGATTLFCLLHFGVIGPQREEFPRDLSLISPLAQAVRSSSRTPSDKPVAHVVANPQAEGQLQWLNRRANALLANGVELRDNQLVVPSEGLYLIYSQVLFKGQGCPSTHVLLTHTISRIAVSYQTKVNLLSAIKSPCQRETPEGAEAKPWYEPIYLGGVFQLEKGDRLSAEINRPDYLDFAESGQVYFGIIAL
Procedure, shortened: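 Read-out is HTRF, a TR-FRET sandwich of cryptate- and XL665-labeled anti-TNF-alpha antibodies detecting cytokine secreted by THP-1 cells. Cells had been incubated with test compounds at 37 C for 17 hrs beforehand.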

[2] = qHTS assay for environmental chemicals that activate the Aryl hydrocarbon Receptor (AhR) signaling pathway (AID 651777); conditions: 1A2-DRE human hepatoma cells, luciferase, 24 h; activation: hits give high values; further: nearly all actives have a fitted effect of over 15% in size; further: potency means the concentration at half of the fitted maximal effect; on activation: % of control where 0% means no effect
Procedure, shortened: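 Human hepatoma 1A2-DRE cells, stably carrying a dioxin response element and CYP1A2 promoter driving luciferase, were exposed to compounds for 24 hr at 37 C and 5% CO2. Luciferase signal was then read after 30 min One-Glo at room temperature.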

[3] = target: Peroxisome proliferator-activated receptor alpha (Homo sapiens) (UniProt Q07869); test: qHTS assay for small molecule agonists of the peroxisome proliferator-activated receptor alpha (PPARalpha) signaling pathway (AID 651778); conditions: PathHunter PPARalpha complementation, chemiluminescence, 6 h; hits give high values; further: % of control where 0% means no effect
Sequence of Peroxisome proliferator-activated receptor alpha (Homo sapiens) (Q07869 whole entry, looked up): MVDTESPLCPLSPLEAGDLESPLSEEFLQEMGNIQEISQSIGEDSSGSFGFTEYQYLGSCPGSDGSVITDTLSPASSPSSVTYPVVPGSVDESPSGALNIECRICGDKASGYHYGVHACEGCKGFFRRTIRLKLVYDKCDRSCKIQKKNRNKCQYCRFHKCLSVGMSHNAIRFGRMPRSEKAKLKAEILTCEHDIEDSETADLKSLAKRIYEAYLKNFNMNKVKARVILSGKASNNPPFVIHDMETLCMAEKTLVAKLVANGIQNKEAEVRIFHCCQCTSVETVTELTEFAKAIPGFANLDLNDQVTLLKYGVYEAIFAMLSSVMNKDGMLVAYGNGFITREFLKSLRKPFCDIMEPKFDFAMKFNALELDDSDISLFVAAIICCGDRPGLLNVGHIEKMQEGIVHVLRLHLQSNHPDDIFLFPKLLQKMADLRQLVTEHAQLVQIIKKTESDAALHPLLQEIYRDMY
Procedure, shortened: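 Cells plated at 2,000/well and held overnight at 37 C, 5% CO2, then compound added by pin tool for 6 hr; after PathHunter detection reagent and 60 min at room temperature, chemiluminescence from enzyme complementation was read.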

[4] = target: Nuclear receptor ROR-gamma (Homo sapiens) (UniProt P51449); test: qHTS assay for small molecule antagonists of the retinoid-related orphan receptor gamma (ROR-gamma) signaling pathway (AID 651802); conditions: ROR-gamma antagonist cell reporter assay; series mostly up to 92.2 µM; further: nearly all actives have a fitted effect of over 60% in size; further: potency means the concentration at half of the fitted maximal effect
Sequence of Nuclear receptor ROR-gamma (Homo sapiens) (P51449 whole entry, looked up): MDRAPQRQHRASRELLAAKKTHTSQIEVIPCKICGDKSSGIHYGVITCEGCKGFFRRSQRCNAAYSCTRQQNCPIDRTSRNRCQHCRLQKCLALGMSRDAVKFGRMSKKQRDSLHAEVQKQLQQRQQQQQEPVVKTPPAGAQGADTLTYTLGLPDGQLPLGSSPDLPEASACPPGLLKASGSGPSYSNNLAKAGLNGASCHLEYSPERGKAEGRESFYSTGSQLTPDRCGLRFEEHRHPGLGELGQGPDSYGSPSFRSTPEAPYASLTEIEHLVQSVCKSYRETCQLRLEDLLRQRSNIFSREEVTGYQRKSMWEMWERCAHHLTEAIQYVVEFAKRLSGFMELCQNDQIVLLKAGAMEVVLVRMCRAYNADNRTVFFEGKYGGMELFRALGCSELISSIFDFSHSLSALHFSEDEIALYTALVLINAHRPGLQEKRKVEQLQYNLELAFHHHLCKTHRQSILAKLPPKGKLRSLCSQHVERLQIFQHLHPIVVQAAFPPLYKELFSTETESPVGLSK
Procedure, shortened: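 CHO, TET-inducible ROR + RORE-LUC reporter, 1536-well qHTS. Compound pinned, doxycycline added, 16hr 37C/5% CO2. ONE-Glo, 30 min RT, luminescence; signal drop scored as antagonism.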

[5] = qHTS assay to identify small molecules that stimulate interleukin-8 (IL-8) secretion (AID 651758; active means well fitted activation curve with a large enough effect in the signal ratio; the % refers to the signal ratio; further: potency means the concentration at half of the fitted maximal effect; on activation: 0% is about no effect); conditions: HTRF ratio (665/615); series mostly up to 92.2 µM
Procedure, shortened: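 THP-1, 2000 cells/well; cpd 16 h, 37 C; add cryptate + XL665 anti-IL-8 Abs; RT 1-3 h; TR-FRET read.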

[6] = target: Tyrosine-protein kinase Yes (Homo sapiens) (UniProt P07947); test: qHTS for small molecule inhibitors of Yes1 kinase: Primary Screen (AID 686947); conditions: Yes1 kinase biochemical qHTS inhibition; series mostly up to 76.9 µM;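 further: plate controls were DMSO with enzyme for no effect and no-enzyme DMSO wells for full effect; nearly all actives have a fitted effect of over 60% in size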
Sequence of Tyrosine-protein kinase Yes (Homo sapiens) (P07947 whole entry, looked up): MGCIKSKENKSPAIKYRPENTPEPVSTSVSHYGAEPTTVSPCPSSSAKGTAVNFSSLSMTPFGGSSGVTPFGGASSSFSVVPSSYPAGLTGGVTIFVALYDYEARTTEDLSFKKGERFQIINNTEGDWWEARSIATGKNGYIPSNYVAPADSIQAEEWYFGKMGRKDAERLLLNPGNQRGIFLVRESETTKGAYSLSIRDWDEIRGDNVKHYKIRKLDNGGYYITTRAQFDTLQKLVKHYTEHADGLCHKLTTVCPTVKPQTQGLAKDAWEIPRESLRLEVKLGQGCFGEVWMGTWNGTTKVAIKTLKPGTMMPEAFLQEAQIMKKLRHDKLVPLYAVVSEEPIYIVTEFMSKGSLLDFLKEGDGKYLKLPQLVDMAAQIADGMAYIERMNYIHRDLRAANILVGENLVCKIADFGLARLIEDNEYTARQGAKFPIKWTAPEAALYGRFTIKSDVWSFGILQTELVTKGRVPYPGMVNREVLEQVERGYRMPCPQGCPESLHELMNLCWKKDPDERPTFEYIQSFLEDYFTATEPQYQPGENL
Procedure, shortened: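 Yes1 (4 nM) preincubated 20 min with compound, then 60 min room-temperature reaction with 0.1 mM ATP and 0.3 mg/mL poly(E4Y) in pH 7.5 Tris, 10 mM MgCl2. ADP measured by ADP-Glo luminescence, normalised to enzyme/no-enzyme controls.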

[7] = qHTS for small molecule inhibitors of Yes1 kinase: Counter Assay (AID 686950); conditions: series mostly up to 76.9 µM;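 further: no kinase present so only ADP-Glo detection of a fixed ADP amount is tested; luminescence from ADP-Glo reporting ADP in a fixed ATP and ADP mixture; 0% = DMSO wells with ATP plus ADP and -100% = ATP-only wells without ADP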
Procedure, shortened: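 Enzyme-free ADP-Glo interference check: compounds were preincubated 20 min in buffer, then an ATP/ADP mix (0.08 mM ATP, 0.02 mM ADP final) was added for 60 min at room temperature before two-step ADP-Glo luminescence detection.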

Question: Which outcome [1] does the source give for CC(C)NCC(O)COc1cccc2ccccc12 (stereo not given) here?
Answer: inactive

Question: And the activation [2]?
Answer: 1.27% and 9.4%

Question: What about the max response [3] of the same molecule?
Answer: -1.25% and -0.701%

Question: And the Potency [4]?
Answer: inactive

Question: Which results are given for O=C1CN(/N=C/c2ccc([N+](=O)[O-])o2)C(=O)N1?
Answer: Potency [5]: inactive; activation [2]: 4.15%; max response [3]: -1.28%

Question: With Nc1cc(-c2ccncc2)c[nH]c1=O as the molecule, how does the activation [2] read?
Answer: -0.684%

Question: What about the max response [3] of the same molecule?
Answer: -1.14%

Question: For Nc1nc2ccc([N+](=O)[O-])cc2s1, which activation [2] is on record?
Answer: 8.89%

Question: And the max response [3]?
Answer: -11%

Question: With O=C(OCc1ccccc1)c1ccccc1 as the molecule, how does the max response [3] read?
Answer: -1.34%

Question: Which activation [2] does the source give for C=CCCCCCCCCC(=O)O here?
Answer: 1.9%

Question: What about the max response [3] of the same molecule?
Answer: 3.91%

Question: With CN(C)c1ccc(N=NS(=O)(=O)O)cc1 as the molecule, how does the Potency [2] read?
Answer: 70.8 µM (active)

Question: What about the activation [2] of the same molecule?
Answer: 10.4%

Question: What about the max response [3] of the same molecule?
Answer: -7.89% and -1.86%

Question: What about the Potency [4] of the same molecule?
Answer: 5.96 µM (active)

Question: With CN1[C@@H]2CC[C@H]1CC(OC(=O)C(CO)c1ccccc1)C2 (stereo not given in full) as the molecule, how does the activation [2] read?
Answer: -1.81%

Question: Which outcome [1] does the source give for C#C[C@]1(O)CC[C@H]2[C@@H]3CCc4cc(O)ccc4[C@H]3CC[C@@]21C here?
Answer: inactive

Question: And the Potency [5]?
Answer: 75 µM (active)

Question: And the activation [2]?
Answer: -0.528% and -0.741%

Question: And the max response [3]?
Answer: -1.9% and -2.24%

Question: And the Potency [4]?
Answer: 33.5 µM (active)

Question: For CN1CC(=O)N/C1=N/C(=O)Nc1cccc(Cl)c1, which outcome [6] is on record?
Answer: inactive

Question: And the outcome [7]?
Answer: inactive

Question: With CCCCCCCCCCCCCCCCCC(=O)O as the molecule, how does the outcome [1] read?
Answer: inactive

Question: What about the activation [2] of the same molecule?
Answer: 0.0234% and 0.947% and 1.53%

Question: And the max response [3]?
Answer: 3.29% and 5.21% and -0.146%

Question: And the Potency [4]?
Answer: inactive
